Screens: PubChem, National Center for Advancing Translational Sciences (NCATS)
Sampled rows, rich in hits. Any-hit rate of the full collection: about 18%.
VDR inh: blocks the human vitamin D receptor; P11473; VDR-SRC2-3 peptide fluorescence polarization, 2 h; Potency, µM, for inactives: max response, negative = inhibition, most hits filed as inhibitors; hit rate 0.93% among 400,000
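The screen uses fluorescence polarization to detect compounds that interfere with recruitment of the SRC2-3 coactivator peptide to VDR; plates are read after 2 h at room temperature.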
DT40 TDP1 CPT: DT40-hTDP1 cell growth loss with CPT; chicken DT40 Tdp1-/-;hTDP1 cells + 20 nM CPT, ATP luminescence, 48 h; hit rate 12% among 420,000; Potency, µM (series often up to 46.2 µM), inactives show top-dose activity change, negative = growth inhibition, hits mostly inhibitors; AID 686979; further: nearly all actives have a fitted effect of over 55% in size
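Chicken DT40 Tdp1-/- cells complemented with human TDP1, 400 cells/well, exposed to compounds plus 20 nM camptothecin for at least 48 h at 37 C; viability read as ATP content by CellTiter-Glo luminescence.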
KAT2A inh: GCN5L2 (KAT2A) acetyltransferase inhibition; Q92830; Potency, µM (titrated, usually from 58.9 µM), without a hit: at the highest dose activity change, negative = inhibition, hits mostly inhibitors; hit rate 0.21% among 390,000; AID 504327; GCN5L2 HAT assay, ThioGlo1 CoA-SH fluorescence
Target sequence (Q92830 whole entry, looked up): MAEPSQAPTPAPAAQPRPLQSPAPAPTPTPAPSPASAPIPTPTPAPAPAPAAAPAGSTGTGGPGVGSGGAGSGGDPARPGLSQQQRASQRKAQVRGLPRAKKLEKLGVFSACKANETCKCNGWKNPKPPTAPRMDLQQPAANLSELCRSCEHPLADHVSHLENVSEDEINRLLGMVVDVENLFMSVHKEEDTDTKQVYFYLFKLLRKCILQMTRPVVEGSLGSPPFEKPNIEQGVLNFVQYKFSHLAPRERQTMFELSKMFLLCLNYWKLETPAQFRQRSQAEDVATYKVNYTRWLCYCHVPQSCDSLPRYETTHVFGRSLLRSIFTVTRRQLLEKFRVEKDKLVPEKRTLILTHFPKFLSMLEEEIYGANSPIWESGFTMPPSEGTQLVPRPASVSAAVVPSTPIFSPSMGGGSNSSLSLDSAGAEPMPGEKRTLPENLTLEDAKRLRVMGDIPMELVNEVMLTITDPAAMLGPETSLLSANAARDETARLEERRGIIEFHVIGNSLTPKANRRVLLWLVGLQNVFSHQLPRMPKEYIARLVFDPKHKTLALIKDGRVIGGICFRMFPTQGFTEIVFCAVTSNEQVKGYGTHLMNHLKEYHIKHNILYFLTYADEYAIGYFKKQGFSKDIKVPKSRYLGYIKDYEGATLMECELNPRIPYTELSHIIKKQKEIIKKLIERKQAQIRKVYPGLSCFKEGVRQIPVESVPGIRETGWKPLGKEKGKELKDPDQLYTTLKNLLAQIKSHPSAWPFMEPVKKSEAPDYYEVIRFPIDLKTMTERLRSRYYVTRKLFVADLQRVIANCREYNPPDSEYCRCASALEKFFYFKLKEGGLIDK
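GCN5L2 (20nM final) in 50mM HEPES, 0.1mM EDTA pH 7.5, 0.01% Tween-20 was preincubated 15 min at room temperature with compound, then given ThioGlo1 (50uM), H3(1-25) peptide (75uM) and acetyl-CoA (70uM); CoA-thiol fluorescence (Ex340/Em540) was read at 0 and 20 min.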
PLK1 PBD block: blocks phosphopeptide binding to human PLK1 polo-box domain; Plk1 PBD binding of FITC phosphopeptide, fluorescence polarization; AID 720504; hit rate 2.8% among 360,000; Potency, µM, without a hit: max response, negative = inhibition, usual class: inhibitors; further: series mostly up to about 57 µM; nearly all actives have a fitted effect of over 65% in size
TDP1 cell noCPT: qHTS for Inhibitors of human tyrosyl-DNA phosphodiesterase 1 (TDP1): qHTS in cells in absence of CPT; DT40 Tdp1-/- hTDP1 cells, no CPT, ATP luminescence, 48 h; Potency, µM (series often up to 46.2 µM), for the others: top-dose activity change, negative = growth inhibition, usual class: inhibitors; hit rate 15% among 420,000; AID 686978, 2013; further: nearly all actives have a fitted effect of over 55% in size
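Compound effects on proliferation are scored in DT40 Tdp1-/-;hTDP1 cells in the absence of CPT. ATP levels (CellTiter-Glo luminescence) are recorded after a ≥48 hr, 37 °C incubation.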
TDP1 inh: inhibitors of human tyrosyl-DNA phosphodiesterase TDP1; Q9NUW8; recombinant TDP1, AlphaScreen DNA substrate cleavage; Potency, µM (highest dose often 130 µM), for the others: at the highest dose activity change, negative = inhibition, actives largely listed as inhibitors; hit rate 0.28% among 350,000; AID 485290; further: nearly all actives have a fitted effect of over 40% in size
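Recombinant E. coli-expressed Tdp1 (1 nM) preincubated with compound 15 min at RT, then 5'-biotin/3'-phosphotyrosine-FITC DNA substrate (15 nM) added for 5 min. AlphaScreen beads (10 ug/ml) added, 10 min RT; tyrosine-FITC cleavage read as signal loss.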
* = called active by the depositor; ? = inconclusive; . = not tested or not shown; [ ] = remark or other dose. The call rests on the fitted dose curve; in most records, active means well fitted curve in the direction sought with a large enough effect; inconclusive means small, poorly fitted or top-dose-only effect, or another doubt; inactive means no such curve, though single readings can be large; an effect the other way counts as inactive or inconclusive. On the % scale 0 is the no-effect control and ±100 the full control effect; potency means the concentration at half of the fitted maximal effect.

SMILES	VDR inh	DT40 TDP1 CPT	KAT2A inh	PLK1 PBD block	TDP1 cell noCPT	TDP1 inh
Cc1nc(C(C)Nc2ncnc3ccc(-c4ccc5c(c4)OCO5)cc23)cs1 (stereo not given)	.	.	.	.	.	-16%
Cc1ccc(N2CCN(C(=O)c3c(C)oc4ncnc(N5CCOCC5)c34)CC2)c(C)c1	7%	?	25%	.	-27%	3%
Cc1cc(C)c(C)c(S(=O)(=O)N2CCN(C(=O)c3ccccc3OCc3c(C)noc3C)CC2)c1C	13%	?	3%	2%	18µM*	3%
Nc1c(C(=O)NCC2CCCO2)c2nc3ccccc3nc2n1/N=C/c1ccncc1 (stereo not given)	0%	8.2µM*	.	-23%	1.6µM*	.
Cc1ccc(C(C(=O)NC2CCCCC2)N(C(=O)c2csnn2)C2CC2)cc1 (stereo not given)	-3%	?	-3%	-7%	?	.
COc1cc(NC(=O)C(Cc2ccccc2)NS(=O)(=O)c2cccc3nsnc23)cc(OC)c1 (stereo not given)	-20%	16µM*	-10%	.	16µM*	5%
CCNC(=O)COC(=O)/C=C/c1cccc([N+](=O)[O-])c1	-13%	2%	-6%	-7%	-14%	-5%
COc1ccc(C2C=C(c3ccccc3)Nc3nc(NC(=O)/C=C/c4ccccc4OC)nn32)cc1 (stereo not given)	13%	5.8µM*	-7%	.	2.6µM*	6%
COc1cc(C=C2C(=O)OC(C)(C)OC2=O)ccc1OCC(=O)Nc1ccccc1	-5%	4%	5%	19µM*	-3%	-1%
Nc1c(-c2ccccc2)cnn1-c1ccccc1	-27%	-11%	0%	-7%	1%	.
CCOc1ncccc1C(=O)NCC(c1ccco1)N1CCCCC1 (stereo not given)	-11%	21µM*	-1%	2%	?	1%
CCc1ccccc1NC(=O)N1CCCn2nc(C)cc21	11%	6%	0%	.	-22%	8%
COc1cccc(CN(C(=O)c2oc3ccccc3c2C)C2CCS(=O)(=O)C2)c1 (stereo not given)	12%	?	0%	.	21µM*	1%
Cc1cc(C)c(C#N)c(Nc2ccccc2Cl)n1	11%	6%	-2%	-4%	2%	6%
CC1(C(=O)NC2CCN(Cc3ccccc3)CC2)CCN1Cc1cc2ccccc2o1 (stereo not given)	.	?	.	0%	-85%	.
COc1ccc(S(=O)(=O)NCCS(=O)(=O)N2CCN(c3ccccc3)CC2)cc1C	0%	18µM*	-11%	.	23µM*	4%
O=C(Nc1ccc2c(c1)OCO2)C(=O)c1c[nH]c2ccccc12	-18%	-9%	-23%	1%	-8%	0%
COC(C(=O)N1CCC(CCC(=O)Nc2ccccc2)CC1)c1ccccc1 (stereo not given)	-16%	21µM*	-3%	3%	9.2µM*	2%
Cc1cccc(C)c1OCc1nc2ccccc2c(=O)n1/N=C/c1c[nH]c2ccccc12	8%	21µM*	-10%	-2%	?	3%
O=C1COc2ccc(C(=O)COC(=O)Cc3ccc(F)cc3)cc2N1	5%	-1%	-12%	-2%	?	-2%
O=C(CSc1nccc(=O)[nH]1)N1CCN(c2ccccc2)CC1	?	?	-11%	17µM*	?	-9%
COC(=O)c1ccccc1NC(=O)CCS(=O)(=O)c1nc(-c2ccc3c(c2)OCO3)cc(C(F)(F)F)n1	?	2.9µM*	-11%	.	3.3µM*	3%
Cc1ccc(C(=O)NCCCN2CCOCC2)c(Cl)c1	16%	-30%	-4%	-1%	0%	.
C=CCC[C@@H](Cc1ccc(F)cc1)C(=O)OC[C@@H](Cc1c[nH]c2ccccc12)NC(=O)[C@H](CC=C)CC(=O)NCCO	-19%	?	-3%	0%	18µM*	3%
Cc1ccc(-c2nc(N/N=C/c3cccnc3)c3ccccc3n2)cc1	7%	23µM*	-18%[0.501 µM]	-9%	18µM*	7%
SMILES	VDR inh	DT40 TDP1 CPT	KAT2A inh	PLK1 PBD block	TDP1 cell noCPT	TDP1 inh
O=c1cc(CCl)nc2sc3ccccc3n12	16%	?	-12%	?	?	50µM*
O=C(c1cccc2ccccc12)C1CCCN(C(=O)CCCn2cncn2)C1 (stereo not given)	-3%	-22%	?	-6%	16µM*	0%
CCn1ncc(/C=N\NC(=O)c2csc3ccccc23)c1C	-2%	2.6µM*	-12%	-3%	4.6µM*	-1%
NCC(O)(c1ccc(Cl)cc1)c1ccc(Cl)cc1	16%	16µM*	0%	-7%	10µM*	0%
O=C(NC(=S)N1CCN(c2nc(-c3ccccc3)cs2)CC1)c1cncc(Br)c1	-15%	10µM*	21%	?	?	6%
COc1ccc(COCC(O)CN2CCN(S(=O)(=O)c3ccc(C(C)C)cc3)CC2)cc1 (stereo not given)	4%	26µM*	-17%	0%	21µM*	0%
O=C(Cn1c(-c2cscn2)nc2ccccc21)Nc1ccccc1F	13%	7.9µM*	0%	1%	?	-14%
COc1cccc(/C=N/n2c(C3CCCCC3)n[nH]c2=S)c1	9%	-22%	1%	21µM*	?	.
CC1(O)CC(c2ccc(Cl)cc2)=NN1C(=O)c1ccc(Cl)cc1 (stereo not given)	-15%	10µM*	-16%	-19%	16µM*	.
CCOc1ccccc1N1CCN(C(=O)c2ccc3[nH]c4c(c3c2)CCCC4)CC1	?	21µM*	-5%	0%	?	6%
COc1ccc(NC(=O)CNC(c2ccccc2)c2ccccc2)cc1	0%	?	-2%	6%	26µM*	.
Cc1ccc(C)c(CNC(=O)c2ccc3c(c2)nc2n3CCC(C)C2)c1 (stereo not given)	12%	?	-4%	.	21µM*	8%
CCCCc1ccc(C(=O)Nc2ccc3nc(N4CCN(CC)CC4)cc(C)c3c2)cc1	7%	3.7µM*	-6%	.	2.9µM*	3%
CCc1nc2cc(C(=O)NC3CCS(=O)(=O)C3)cc(NC(=O)c3ccccc3OC)c2n1C (stereo not given)	.	-3%	.	.	-8%	.
O=C(COc1ccc(F)cc1Cl)Nc1nc(-c2ccccn2)cs1	.	.	-3%	.	.	-8%
CC1(C)S[C@@H]2[C@H](NC(=O)C(N)c3ccccc3)C(=O)N2[C@H]1C(=O)OC1OC(=O)c2ccccc21 (stereo not given in full)	.	?	.	.	-25%[21.1 µM]	.
